Test results as given in the supplement of paper PMC4466140.

These binders were tested against AgAbp1 (assay: SPOT peptide array binding signal intensity (averaged, normalized) (arbitrary units (background-subtracted, floor 0; scale differs between SH3 domains)); higher = stronger binding of the SH3 domain to the peptide).
In short: (§1)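 Binding signal refers to normalized, background-subtracted spot intensity averaged over replicates, expressed in arbitrary units that differ between domains. GST-fused SH3 domains from four yeast species were incubated at 10 μg/ml overnight at 4°C on cellulose membranes of synthetic 15-mer peptides with cysteines replaced by serines. Bound protein was detected with anti-GST antibody, an HRP anti-mouse secondary and luminol, and quantified with Genespotter.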

Binder	SPOT peptide array binding signal intensity
GTIARPLFLVVLFFI	≤ 0

The binders below were run against AgBbc1 in the same assay as above.
In short: as §1

Binder	SPOT peptide array binding signal intensity
GTIARPLFLVVLFFI	1.25

What follows are binders tested against AgBem1-D1 in the same assay as above.
In short: as §1

Binder	SPOT peptide array binding signal intensity
GTIARPLFLVVLFFI	33

The binders below were run against AgBzz1-D1 in the same assay as above.
In short: as §1

Binder	SPOT peptide array binding signal intensity
GTIARPLFLVVLFFI	18

These binders were tested against AgBzz1-D2 in the same assay as above.
In short: as §1

Binder	SPOT peptide array binding signal intensity
GTIARPLFLVVLFFI	13.5

The binders below were run against AgCyk3 in the same assay as above.
In short: as §1

Binder	SPOT peptide array binding signal intensity
GTIARPLFLVVLFFI	8

Each binder was assayed against AgFus1 in the same assay as above.
In short: as §1

Binder	SPOT peptide array binding signal intensity
GTIARPLFLVVLFFI	1900

These binders were tested against AgHof1 in the same assay as above.
In short: as §1

Binder	SPOT peptide array binding signal intensity
GTIARPLFLVVLFFI	0.75

What follows are binders tested against AgHse1 in the same assay as above.
In short: as §1

Binder	SPOT peptide array binding signal intensity
GTIARPLFLVVLFFI	428

Each binder was assayed against AgLsb1 in the same assay as above.
In short: as §1

Binder	SPOT peptide array binding signal intensity
GTIARPLFLVVLFFI	≤ 0

What follows are binders tested against AgLsb4 in the same assay as above.
In short: as §1

Binder	SPOT peptide array binding signal intensity
GTIARPLFLVVLFFI	580

The binders below were run against AgMyo5 in the same assay as above.
In short: as §1

Binder	SPOT peptide array binding signal intensity
GTIARPLFLVVLFFI	0.5

Each binder was assayed against AgNbp2 in the same assay as above.
In short: as §1

Binder	SPOT peptide array binding signal intensity
GTIARPLFLVVLFFI	57

The binders below were run against AgRvs167 in the same assay as above.
In short: as §1

Binder	SPOT peptide array binding signal intensity
GTIARPLFLVVLFFI	1.33

What follows are binders tested against AgSho1 in the same assay as above.
In short: as §1

Binder	SPOT peptide array binding signal intensity
GTIARPLFLVVLFFI	338

These binders were tested against AgSla1-D1-D2 in the same assay as above.
In short: as §1

Binder	SPOT peptide array binding signal intensity
GTIARPLFLVVLFFI	≤ 0

These binders were tested against AgSla1-D3 in the same assay as above.
In short: as §1

Binder	SPOT peptide array binding signal intensity
GTIARPLFLVVLFFI	1.75

These binders were tested against CaAbp1-D1 in the same assay as above.
In short: as §1

Binder	SPOT peptide array binding signal intensity
GTIARPLFLVVLFFI	56.5

What follows are binders tested against CaAbp1-D2 in the same assay as above.
In short: as §1

Binder	SPOT peptide array binding signal intensity
GTIARPLFLVVLFFI	28.5

These binders were tested against CaBbc1 in the same assay as above.
In short: as §1

Binder	SPOT peptide array binding signal intensity
GTIARPLFLVVLFFI	2

These binders were tested against CaBem1-D1 in the same assay as above.
In short: as §1

Binder	SPOT peptide array binding signal intensity
GTIARPLFLVVLFFI	15.5

These binders were tested against CaBzz1-D1 in the same assay as above.
In short: as §1

Binder	SPOT peptide array binding signal intensity
GTIARPLFLVVLFFI	88

These binders were tested against CaBzz1-D2 in the same assay as above.
In short: as §1

Binder	SPOT peptide array binding signal intensity
GTIARPLFLVVLFFI	23.5

Each binder was assayed against CaCyk3 in the same assay as above.
In short: as §1

Binder	SPOT peptide array binding signal intensity
GTIARPLFLVVLFFI	10

The binders below were run against CaFus1 in the same assay as above.
In short: as §1

Binder	SPOT peptide array binding signal intensity
GTIARPLFLVVLFFI	3640

The binders below were run against CaHof1 in the same assay as above.
In short: as §1

Binder	SPOT peptide array binding signal intensity
GTIARPLFLVVLFFI	16.5

What follows are binders tested against CaHse1 in the same assay as above.
In short: as §1

Binder	SPOT peptide array binding signal intensity
GTIARPLFLVVLFFI	126

The binders below were run against CaLsb1 in the same assay as above.
In short: as §1

Binder	SPOT peptide array binding signal intensity
GTIARPLFLVVLFFI	1.25

These binders were tested against CaLsb4 in the same assay as above.
In short: as §1

Binder	SPOT peptide array binding signal intensity
GTIARPLFLVVLFFI	≤ 0

These binders were tested against CaMyo5 in the same assay as above.
In short: as §1

Binder	SPOT peptide array binding signal intensity
GTIARPLFLVVLFFI	4.5

What follows are binders tested against CaNbp2 in the same assay as above.
In short: as §1

Binder	SPOT peptide array binding signal intensity
GTIARPLFLVVLFFI	600

Each binder was assayed against CaRvs167 in the same assay as above.
In short: as §1

Binder	SPOT peptide array binding signal intensity
GTIARPLFLVVLFFI	49

These binders were tested against CaRvs167-3 in the same assay as above.
In short: as §1

Binder	SPOT peptide array binding signal intensity
GTIARPLFLVVLFFI	17

Each binder was assayed against CaSho1 in the same assay as above.
In short: as §1

Binder	SPOT peptide array binding signal intensity
GTIARPLFLVVLFFI	730

What follows are binders tested against CaSla1-D1-D2 in the same assay as above.
In short: as §1

Binder	SPOT peptide array binding signal intensity
GTIARPLFLVVLFFI	≤ 0

These binders were tested against CaSla1-D3 in the same assay as above.
In short: as §1

Binder	SPOT peptide array binding signal intensity
GTIARPLFLVVLFFI	5.75

What follows are binders tested against ScAbp1 in the same assay as above.
In short: as §1

Binder	SPOT peptide array binding signal intensity
GTIARPLFLVVLFFI	3

Each binder was assayed against ScBbc1 in the same assay as above.
In short: as §1

Binder	SPOT peptide array binding signal intensity
GTIARPLFLVVLFFI	≤ 0

These binders were tested against ScBem1-D1 in the same assay as above.
In short: as §1

Binder	SPOT peptide array binding signal intensity
GTIARPLFLVVLFFI	1

The binders below were run against ScBzz1-D1 in the same assay as above.
In short: as §1

Binder	SPOT peptide array binding signal intensity
GTIARPLFLVVLFFI	40

These binders were tested against ScBzz1-D2 in the same assay as above.
In short: as §1

Binder	SPOT peptide array binding signal intensity
GTIARPLFLVVLFFI	37.5

The binders below were run against ScCyk3 in the same assay as above.
In short: as §1

Binder	SPOT peptide array binding signal intensity
GTIARPLFLVVLFFI	50

The binders below were run against ScFus1 in the same assay as above.
In short: as §1

Binder	SPOT peptide array binding signal intensity
GTIARPLFLVVLFFI	2030

The binders below were run against ScHof1 in the same assay as above.
In short: as §1

Binder	SPOT peptide array binding signal intensity
GTIARPLFLVVLFFI	≤ 0

These binders were tested against ScHse1 in the same assay as above.
In short: as §1

Binder	SPOT peptide array binding signal intensity
GTIARPLFLVVLFFI	472

These binders were tested against ScLsb1 in the same assay as above.
In short: as §1

Binder	SPOT peptide array binding signal intensity
GTIARPLFLVVLFFI	≤ 0

The binders below were run against ScLsb2 in the same assay as above.
In short: as §1

Binder	SPOT peptide array binding signal intensity
GTIARPLFLVVLFFI	≤ 0

The binders below were run against ScLsb3 in the same assay as above.
In short: as §1

Binder	SPOT peptide array binding signal intensity
GTIARPLFLVVLFFI	≤ 0

What follows are binders tested against ScLsb4 in the same assay as above.
In short: as §1

Binder	SPOT peptide array binding signal intensity
GTIARPLFLVVLFFI	≤ 0

What follows are binders tested against ScMyo3 in the same assay as above.
In short: as §1

Binder	SPOT peptide array binding signal intensity
GTIARPLFLVVLFFI	≤ 0

The binders below were run against ScMyo5 in the same assay as above.
In short: as §1

Binder	SPOT peptide array binding signal intensity
GTIARPLFLVVLFFI	1

Each binder was assayed against ScNbp2 in the same assay as above.
In short: as §1

Binder	SPOT peptide array binding signal intensity
GTIARPLFLVVLFFI	78.5

The binders below were run against ScPex13 in the same assay as above.
In short: as §1

Binder	SPOT peptide array binding signal intensity
GTIARPLFLVVLFFI	≤ 0

Each binder was assayed against ScRvs167 in the same assay as above.
In short: as §1

Binder	SPOT peptide array binding signal intensity
GTIARPLFLVVLFFI	1.67

What follows are binders tested against ScSho1 in the same assay as above.
In short: as §1

Binder	SPOT peptide array binding signal intensity
GTIARPLFLVVLFFI	1050

What follows are binders tested against ScSla1-D1-D2 in the same assay as above.
In short: as §1

Binder	SPOT peptide array binding signal intensity
GTIARPLFLVVLFFI	≤ 0

The binders below were run against ScSla1-D3 in the same assay as above.
In short: as §1

Binder	SPOT peptide array binding signal intensity
GTIARPLFLVVLFFI	1

These binders were tested against SpAbp1-D1 in the same assay as above.
In short: as §1

Binder	SPOT peptide array binding signal intensity
GTIARPLFLVVLFFI	3.5

These binders were tested against SpBbc1 in the same assay as above.
In short: as §1

Binder	SPOT peptide array binding signal intensity
GTIARPLFLVVLFFI	2

These binders were tested against SpBzz1-D1 in the same assay as above.
In short: as §1

Binder	SPOT peptide array binding signal intensity
GTIARPLFLVVLFFI	111

Each binder was assayed against SpBzz1-D2 in the same assay as above.
In short: as §1

Binder	SPOT peptide array binding signal intensity
GTIARPLFLVVLFFI	≤ 0

These binders were tested against SpCyk3 in the same assay as above.
In short: as §1

Binder	SPOT peptide array binding signal intensity
GTIARPLFLVVLFFI	24

These binders were tested against SpHof1 in the same assay as above.
In short: as §1

Binder	SPOT peptide array binding signal intensity
GTIARPLFLVVLFFI	45

What follows are binders tested against SpHof1-2 in the same assay as above.
In short: as §1

Binder	SPOT peptide array binding signal intensity
GTIARPLFLVVLFFI	22.5

The binders below were run against SpHof1-3 in the same assay as above.
In short: as §1

Binder	SPOT peptide array binding signal intensity
GTIARPLFLVVLFFI	637

What follows are binders tested against SpHse1 in the same assay as above.
In short: as §1

Binder	SPOT peptide array binding signal intensity
GTIARPLFLVVLFFI	1630

Each binder was assayed against SpLsb1 in the same assay as above.
In short: as §1

Binder	SPOT peptide array binding signal intensity
GTIARPLFLVVLFFI	≤ 0

What follows are binders tested against SpLsb4 in the same assay as above.
In short: as §1

Binder	SPOT peptide array binding signal intensity
GTIARPLFLVVLFFI	≤ 0

The binders below were run against SpMyo1 in the same assay as above.
In short: as §1

Binder	SPOT peptide array binding signal intensity
GTIARPLFLVVLFFI	4.25

Each binder was assayed against SpNbp2 in the same assay as above.
In short: as §1

Binder	SPOT peptide array binding signal intensity
GTIARPLFLVVLFFI	160

These binders were tested against SpPex13 in the same assay as above.
In short: as §1

Binder	SPOT peptide array binding signal intensity
GTIARPLFLVVLFFI	1

The binders below were run against SpRvs167 in the same assay as above.
In short: as §1

Binder	SPOT peptide array binding signal intensity
GTIARPLFLVVLFFI	≤ 0

The binders below were run against SpSla1-D1-D2 in the same assay as above.
In short: as §1

Binder	SPOT peptide array binding signal intensity
GTIARPLFLVVLFFI	1

What follows are binders tested against SpSla1-D3 in the same assay as above.
In short: as §1

Binder	SPOT peptide array binding signal intensity
GTIARPLFLVVLFFI	≤ 0
